From PubChem BioAssay (NCI)
About 83,000 compounds went through this panel and 20% of them were active in at least one assay; those are over-represented in the sample as a whole.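 Step 1: grow cells in 96-well plates. Step 2: add test compound at a single concentration. Step 3: incubate 48 h. Step 4: record percent growth.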 Unmarked numbers belong to inactive results. How the source made its calls: active means growth percent below 10; inactive means the rest.

Test system: M14 melanoma
Experiment: NCI-60 one-dose screen, 48 h (100 = growth as untreated, 0 = no growth, -100 = all killed)
Conditions: 10 µM unless noted

Compound | growth [%]
COc1cccc(NC(=O)Cn2cc(CN3CCN(c4ccnc5cc(Cl)ccc45)CC3)nn2)c1 | 104
CCOc1ccc(NC(=O)CSc2oc(-c3ccccc3)nc2S(=O)(=O)c2ccc(F)cc2)cc1 | 86.9
O=C1Nc2ccc(Br)cc2/C1=N/c1n[nH]c(=S)s1 | 99.8
COc1ccc(C(=O)C2C(c3ccc(OC)cc3)CN(C)C23C(=O)Nc2ccccc23)cc1 (stereo not drawn) | 98.9
Cc1noc(C)c1C(=O)OCc1coc2ccccc2c1=O | 69.1
C[C@]12CC[C@@H]3c4ccc(O)c([N+](=O)[O-])c4CC[C@H]3[C@@H]1CCC2=O | 102
COc1cccc([C@H]2c3[nH]c4ccccc4c3C[C@H]3C(=O)N(CCCCCCC(=O)NO)CC(=O)N23)c1 | 59.6
CO/N=C(/C)c1ccc(NC(=O)CSc2nnc(-c3ccncc3)n2-c2ccccc2)cc1 | 74.8
